RORgamma inh: inhibitors of mouse ROR gamma transcriptional activity; Potency, µM (highest dose often 53.6 µM), most hits filed as inhibitors; Drosophila S2 Gal4-RORgamma UAS-luciferase reporter, 20 h; 310,000 tested, 5.4% active; P51450; also: nearly all actives have a fitted effect of over 60% in size
Target sequence (P51450 whole entry, looked up, the tested form may be a part): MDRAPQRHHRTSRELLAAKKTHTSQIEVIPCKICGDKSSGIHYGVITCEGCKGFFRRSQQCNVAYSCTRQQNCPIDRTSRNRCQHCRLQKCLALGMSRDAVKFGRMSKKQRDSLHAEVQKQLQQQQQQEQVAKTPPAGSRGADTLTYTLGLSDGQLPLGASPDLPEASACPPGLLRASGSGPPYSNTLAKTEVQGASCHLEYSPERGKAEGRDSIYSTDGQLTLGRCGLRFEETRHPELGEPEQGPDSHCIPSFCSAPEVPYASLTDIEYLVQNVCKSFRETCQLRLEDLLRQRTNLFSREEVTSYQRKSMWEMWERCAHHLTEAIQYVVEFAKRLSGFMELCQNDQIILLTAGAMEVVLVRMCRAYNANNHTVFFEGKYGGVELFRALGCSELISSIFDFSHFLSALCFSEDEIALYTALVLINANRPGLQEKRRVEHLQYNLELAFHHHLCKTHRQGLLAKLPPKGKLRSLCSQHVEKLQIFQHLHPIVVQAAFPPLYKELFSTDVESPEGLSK
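Stable Schneider cell line, Gal4 DNA-binding domain fused to ROR gamma, UAS-luciferase. Cmpd 1 hr RT → CuSO4 700 uM final → 20 hr RT → luciferase reagent 10 min → luminescence.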
TDP1 block: TDP1 (human) enzyme inhibition; 350,000 tested, 0.28% active; Potency, µM (top dose mostly 130 µM), usual class: inhibitors; recombinant TDP1, AlphaScreen DNA substrate cleavage; Q9NUW8; also: nearly all actives have a fitted effect of over 40% in size
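Recombinant human Tdp1 (E. coli-expressed, 1 nM final) preincubated with compounds 15 min at room temperature, then 5'-biotin/3'-phosphotyrosine-FITC DNA substrate (15 nM final) added for 5 min. AlphaScreen beads (10 ug/ml final) added 10 min; cleavage lowers signal.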
TDP1 cell CPT: DT40-hTDP1 cell growth loss with CPT; chicken DT40 Tdp1-/-;hTDP1 cells + 20 nM CPT, ATP luminescence, 48 h; 420,000 tested, 12% active; Potency, µM (highest dose often 46.2 µM), usual class: inhibitors; also: nearly all actives have a fitted effect of over 55% in size
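Cell growth measured by CellTiter-Glo luminescence after a minimum 48 h, 37 C compound exposure with 20 nM CPT in Tdp1-knockout DT40 cells stably expressing hTDP1, seeded 400/well; qHTS titration format.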
TDP1 cell noCPT: qHTS for Inhibitors of human tyrosyl-DNA phosphodiesterase 1 (TDP1): qHTS in cells in absence of CPT | DT40 Tdp1-/- hTDP1 cells, no CPT, ATP luminescence, 48 h | Potency, µM (top dose mostly 46.2 µM), usual class: inhibitors | 420,000 tested, 15% active | AID 686978, 2013; also: nearly all actives have a fitted effect of over 55% in size
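Growth of hTDP1-complemented DT40 Tdp1-knockout cells is measured by ATP luminescence after at least 48 hr compound exposure at 37 °C, with DMSO substituting for the 20 nM CPT used in the parallel screen.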
Gal4-VP16 FLuc: counter-screen for ROR gamma inhibitors: Gal4-VP16 reporter; Drosophila S2 Gal4-VP16 UAS-luciferase, luminescence, 20 h; Potency, µM (highest dose often 53.6 µM), usual class: inhibitors; 310,000 tested, 3.5% active; AID 2546;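 also: Gal4-VP16 expression switched on by copper sulfate through the metallothionein promoter; nearly all actives have a fitted effect of over 50% in size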
Each line names hits and unclear results; the compound was inactive in the other large screens. Sampled rows, rich in hits. Any-hit rate of the full collection: about 19%. Calls follow the shape of the dose curve; as a rule, active = well fitted curve in the direction sought with a large enough effect; inconclusive = small, poorly fitted or top-dose-only effect, or another doubt; inactive = no such curve, though single readings can be large; an effect the other way counts as inactive or inconclusive.

COc1ccc(CCNC(=O)Cn2c(=O)n(-c3ccc(C)c(F)c3)c(=O)c3sccc32)cc1OC	TDP1 cell CPT 9.2µM, TDP1 cell noCPT 15µM
Cc1cc(C(=O)COC(=O)c2ccccc2Br)c(C)n1CC1CCCO1 (stereo not given)	RORgamma inh 14µM, TDP1 cell CPT inconclusive, TDP1 cell noCPT inconclusive, Gal4-VP16 FLuc 8.9µM
Cc1ccc(OCC(=O)N2CCN(C3=NS(=O)(=O)c4ccccc43)CC2)cc1	none
NC(c1csc(NC(=O)Nc2ccccc2)n1)C1CCCCC1 (stereo not given)	TDP1 cell CPT inconclusive, TDP1 cell noCPT 15µM (no result: RORgamma inh, TDP1 block, Gal4-VP16 FLuc)
Cc1cc(C)cc(NC(=O)CSc2ncc(S(=O)(=O)c3ccccc3)c(=O)[nH]2)c1	none (no result: TDP1 cell CPT, TDP1 cell noCPT)
Cc1cc(Nc2ccccc2)nn1C(=O)c1ccc(Cl)cc1	RORgamma inh inconclusive
O=C(Cc1ccccc1[N+](=O)[O-])NCCCc1ccccc1	RORgamma inh 0.22µM, TDP1 cell CPT 16µM, TDP1 cell noCPT inconclusive (no result: TDP1 block)
O=C(CSc1nnc(SCc2cccc3ccccc23)s1)N/N=C/c1c[nH]c2ccccc12	TDP1 cell CPT inconclusive, TDP1 cell noCPT 16µM
COC(=O)c1sccc1NC(=S)N1CCN(c2ccccc2)CC1	none
Cc1cc(C)c2nc3sc(C(=O)N4CCOCC4)c(N)c3cc2c1	RORgamma inh 10µM, TDP1 cell CPT 0.58µM, TDP1 cell noCPT 0.21µM, Gal4-VP16 FLuc inconclusive (no result: TDP1 block)
O=C(NCc1ccccc1)c1cc(C2CCCCN2C(=O)c2ccccc2)on1 (stereo not given)	TDP1 cell CPT 18µM, TDP1 cell noCPT 13µM (no result: RORgamma inh, TDP1 block, Gal4-VP16 FLuc)
O=C(NCc1ccco1)C(c1ccccc1)N(C(=O)Cc1cccs1)c1ccccc1F (stereo not given)	TDP1 cell CPT inconclusive, TDP1 cell noCPT 26µM
COc1ccc2c(C)cc(SCC(=O)Nc3nsc(-c4ccccc4C)n3)nc2c1	TDP1 cell CPT inconclusive, TDP1 cell noCPT 15µM (no result: RORgamma inh, Gal4-VP16 FLuc)
COc1ccc(CC(=O)Nc2cccc(C(=O)Nc3ccccc3C(=O)O)c2)cc1OC	none
CCOc1cc(-c2noc(-c3ccncc3)n2)cc(Br)c1OC	RORgamma inh inconclusive, TDP1 cell CPT inconclusive, TDP1 cell noCPT 16µM
Cc1cccc(N2CCN(C(=O)C3CCN(C(=O)c4cc5sccc5n4C)CC3)CC2C)c1 (stereo not given)	TDP1 cell CPT 13µM, TDP1 cell noCPT 5.2µM (no result: RORgamma inh, Gal4-VP16 FLuc)
COCCCNC(=O)CN(c1ccc(Cl)c(Cl)c1)S(C)(=O)=O	none
CSCCC(C(=O)NC1CCCC1)n1c(-c2ccncc2)nc2ccccc21 (stereo not given)	TDP1 cell CPT inconclusive (no result: RORgamma inh, TDP1 block, Gal4-VP16 FLuc)
COc1ccc(C(CC(=O)N2CCCC2)c2ccc(F)cc2)cc1 (stereo not given)	TDP1 cell noCPT inconclusive (no result: TDP1 block)
Cn1c(=O)c2c(nc(NC3CCCCC3)n2CC(O)COc2ccccc2)n(C)c1=O (stereo not given)	TDP1 cell CPT inconclusive, TDP1 cell noCPT 23µM
Nc1ccc2nc(CCCCc3nc4ccccc4[nH]3)[nH]c2c1	none
COc1ccccc1NC(=O)CCC(=O)O	none
Cc1ccc(C)c(N(C)C(=O)C2CCN(c3ncnc4c3nc3n4CCCCC3)CC2)c1	TDP1 cell CPT inconclusive, TDP1 cell noCPT inconclusive (no result: RORgamma inh, Gal4-VP16 FLuc)
Cc1nc2ccccc2nc1OCC(=O)NCc1ccc2c(c1)OCO2	TDP1 cell CPT 15µM, TDP1 cell noCPT 7.3µM
COC(=O)Cn1cc(/C=C/c2cc[n+](C)cc2)c2ccccc21	TDP1 cell CPT inconclusive, TDP1 cell noCPT inconclusive (no result: TDP1 block)
CC(C)NC(=O)c1ccc(NC(=O)N2CCCCc3ccccc32)cc1	TDP1 cell noCPT inconclusive (no result: RORgamma inh, Gal4-VP16 FLuc)
O=C(Nc1ncc(Cc2cccc(Cl)c2)s1)c1cccs1	RORgamma inh 7.1µM, TDP1 cell CPT inconclusive, TDP1 cell noCPT inconclusive, Gal4-VP16 FLuc 16µM
O=c1oc2cccnc2n1CCS(=O)(=O)c1ccc(F)cc1	none (no result: TDP1 block)
Cc1nc2sc(C(c3cccs3)N3CCN(Cc4ccccc4)CC3)c(O)n2n1 (stereo not given)	TDP1 cell CPT 23µM (no result: TDP1 block)
O=C(CSc1nc2ccccc2[nH]1)N1c2ccccc2Sc2ccccc21	TDP1 cell CPT inconclusive, TDP1 cell noCPT inconclusive
O=C(CC1c2ccccc2Oc2ccccc21)Nc1ccccc1C(F)(F)F	Gal4-VP16 FLuc inconclusive
CCOc1cc(S(=O)(=O)N2CCN(S(=O)(=O)CC)CC2)c(OCC)cc1-n1cnnn1	none
Cc1cc(C)cc(NC(=O)N2CCCN(c3ncccc3[N+](=O)[O-])CC2)c1	TDP1 cell CPT inconclusive, TDP1 cell noCPT inconclusive
C=CCSc1nnc(NC(=O)CSc2nc3ccccc3o2)s1	RORgamma inh inconclusive, TDP1 cell CPT 23µM, TDP1 cell noCPT inconclusive, Gal4-VP16 FLuc inconclusive
Nc1nc2c(nc(Br)n2[C@@H]2O[C@H]3COP(=O)(O)O[C@H]3[C@@H]2O)c(=O)[nH]1	none
O=C1C(Cl)=C(NCCN2CCOCC2)C(=O)c2ccccc21	RORgamma inh inconclusive, TDP1 cell CPT inconclusive, TDP1 cell noCPT 16.4µM, Gal4-VP16 FLuc inconclusive (no result: TDP1 block)
Cc1cc2ncn(/N=C/c3ccc([N+](=O)[O-])s3)c2cc1C	TDP1 cell CPT inconclusive, TDP1 cell noCPT 8.2µM
COc1ccccc1C(CNC(=O)c1oc2ccccc2c1C)N1CCCC1 (stereo not given)	TDP1 cell CPT inconclusive, TDP1 cell noCPT 23µM (no result: RORgamma inh, Gal4-VP16 FLuc)
NC(=O)c1cc(S(=O)(=O)N2CCOCC2)cs1	none
COc1ccccc1CN1C[C@@H]2C[C@@H](c3ccccc3C)N3CCC[C@@]23C1=O	TDP1 cell CPT inconclusive, TDP1 cell noCPT 29µM
COc1cccc2c1OCC(C(=O)Nc1nccs1)=C2	RORgamma inh 11µM, TDP1 cell noCPT inconclusive, Gal4-VP16 FLuc inconclusive (no result: TDP1 block)
O=C1NC(c2cccc(Cl)c2)Oc2ccccc21 (stereo not given)	none (no result: TDP1 block)
COc1cc(C(=O)Oc2cc(C)[nH]c(=O)c2[N+](=O)[O-])cc(OC)c1OC	none
CCOc1ccccc1CNC(=O)c1sc2ncccc2c1-n1cccc1	TDP1 cell CPT 15µM, TDP1 cell noCPT 16µM (no result: RORgamma inh, Gal4-VP16 FLuc)
Cc1ccc(C)c(NC(=O)CCCCCCCCCCC2COCCO2)c1 (stereo not given)	none
O=c1c2cc(N3CCOCC3)ccc2[nH]c(=S)n1CCc1ccccc1	RORgamma inh 2µM, TDP1 cell CPT inconclusive, TDP1 cell noCPT inconclusive, Gal4-VP16 FLuc 3.2µM
CCN(c1ccccc1)S(=O)(=O)c1cccc(C(=O)NCC(c2cccs2)N(C)C)c1 (stereo not given)	TDP1 cell CPT inconclusive, TDP1 cell noCPT 20.6µM
CCN(CC)C(=O)c1ccccc1NC(=O)c1cccc(S(=O)(=O)N(CC)CC)c1	none
CN1CCN(C(=O)c2ccc3c(c2)N(Cc2ccc(Cl)cc2)C(=O)c2ccccc2S3(=O)=O)CC1	TDP1 cell noCPT inconclusive (no result: RORgamma inh, Gal4-VP16 FLuc)

Screening data: PubChem, National Center for Advancing Translational Sciences (NCATS)
